Among the data in PubChem BioAssay (NCATS) are Potency values, retold here.

Holding throughout (assay): qHTS profiling for inhibitors of Plasmodium falciparum proliferation (AID 504749); further: nearly all actives have a fitted effect of over 60% in size
What all share (conditions): P. falciparum in erythrocytes, SYBR Green DNA, 72 h; series mostly up to 28.7 µM

Assay [1] deals with CP269. In short, it runs like this: (§1)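 Readout was DNA-dye fluorescence from lysed cultures, ex 485/em 535 nm. Parasitized red cells had grown 72 h with compound; data scaled between 0.29 uM artemisinin and DMSO wells and corrected using vehicle-only plates.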
For assay [2], the system named is CP286. An outline of the steps:
as §1

The test system of assay [3] is CP291. An outline of the steps: as §1
For assay [4], the system named is CP297. An outline of the steps:
as §1

Assay [5] relates to CP305. An outline of the steps: as §1
Assay [6] relates to CP315. An outline of the steps: as §1
The subject of assay [7] is CP325. In short, it runs like this:
as §1

Assay [8] has as its system CP329. In short, it runs like this:
as §1

The test system of assay [9] is CP335. An outline of the steps: as §1
Assay [10] has as its system DFO2036. An outline of the steps:
as §1

The subject of assay [11] is DIV14. An outline of the steps: as §1
The test system of assay [12] is DIV17. An outline of the steps: as §1
Assay [13] has as its system DIV30. An outline of the steps: as §1
Assay [14] deals with Dd2. In short, it runs like this:
as §1

Assay [15] deals with ECU. In short, it runs like this:
as §1

Assay [16] deals with FAB9. In short, it runs like this: as §1
The subject of assay [17] is GB4. An outline of the steps: as §1
Assay [18] has as its system HB3. In short, it runs like this:
as §1

In assay [19] the test system is ICS. An outline of the steps:
as §1

The subject of assay [20] is JCK. An outline of the steps: as §1

Results filed as inconclusive are left out. Activity calls are given as the source filed them. The call rests on the fitted dose curve; in most records, active means well fitted inhibition curve with a large enough effect; inconclusive means small, poorly fitted or top-dose-only effect; inactive means flat fitted curve, though single readings scatter.
Potency means the concentration at half of the fitted maximal effect.

On to `OCC(O)CN1CCN(c2ccccc2)CC1` (centres undefined), for which the Potency entry in [1], in assay [2], in assay [3], in [4], in assay [5] and in assay [6] was “inactive” each time. Also, the Potency result in [7], in [8], in assay [9], in assay [10], in assay [11] and in [12] was “inactive” throughout. The Potency entry in assay [13], in [14], in assay [15], in assay [16], in assay [17] and in assay [18] was “inactive” throughout. Also, the Potency entry in [19] and in assay [20] was “inactive” throughout.

For `CC(C)(C)C(=O)NCCCC(=O)O`, the Potency result in [1], in assay [2], in assay [4], in assay [5], in [6] and in assay [7] was “inactive” throughout. The Potency result in assay [8], in assay [9], in assay [10], in assay [11], in assay [12] and in assay [13] was “inactive” each time. The Potency entry in [14], in [15], in assay [16], in assay [17], in assay [18] and in assay [19] was “inactive” each time. Also, the Potency entry in assay [20] was “inactive”. Moreover, the Potency in assay [3] is 12000 nM (active).

As to `Nc1ccc(S(=O)(=O)Nc2nccs2)cc1`, the Potency entry in assay [1], in [2], in assay [3], in assay [4], in assay [5] and in [6] was “inactive” throughout. Further, the Potency entry in assay [7], in [8], in assay [9], in assay [10], in assay [11] and in assay [12] was “inactive” in each case. Moreover, the Potency result in [13], in [14], in assay [15], in assay [16], in assay [17] and in assay [18] was “inactive” in each case. Further, the Potency entry in assay [19] and in assay [20] was “inactive” throughout.

For the molecule `CC1(C)CO[C@@H](CC(=O)O)CN1`, the Potency result in [1], in assay [2], in assay [3], in assay [4], in assay [5] and in assay [6] was “inactive” throughout. The Potency result in [7], in [8], in assay [9], in [10], in [11] and in assay [12] was “inactive” in each case. Moreover, the Potency result in [13], in assay [14], in assay [15], in assay [16], in assay [17] and in assay [18] was “inactive” each time. For the same molecule, the Potency result in [19] and in assay [20] was “inactive” each time.

For `CCOC(=O)c1ccc(O)cc1`, the Potency entry in [1], in [2], in [3], in [4], in [5] and in assay [6] was “inactive” in each case. Moreover, the Potency entry in [7], in assay [8], in assay [9], in [10], in assay [11] and in assay [12] was “inactive” each time. In addition, the Potency result in assay [13], in assay [14], in [15], in assay [16], in assay [17] and in assay [18] was “inactive” in each case. Also, the Potency entry in assay [19] and in assay [20] was “inactive” throughout.

With `Cc1cccc(C)c1NC(=O)CN(CC(=O)O)CC(=O)O`, the Potency result in assay [1], in assay [2], in assay [3], in [4], in assay [5] and in assay [6] was “inactive” throughout. Besides, the Potency result in assay [7], in assay [8], in assay [9], in assay [10], in assay [11] and in assay [12] was “inactive” throughout. For the same molecule, the Potency entry in assay [13], in assay [14], in assay [15], in assay [16], in assay [17] and in assay [18] was “inactive” in each case. In addition, the Potency entry in assay [19] and in assay [20] was “inactive” each time.

For `O=C(O)c1ccccc1-c1ccc(C(F)(F)F)cc1`, the Potency entry in [1], in assay [2], in assay [3], in assay [4], in [5] and in [6] was “inactive” each time. In addition, the Potency result in [7], in assay [8], in [9], in assay [10], in [11] and in [12] was “inactive” in each case. Also, the Potency result in assay [13], in [14], in [15], in assay [16], in [17] and in [18] was “inactive” throughout. Moreover, the Potency result in assay [19] and in assay [20] was “inactive” in each case.

As to `O=C1NC(=O)[C@@]2(CCOc3ccc(F)cc32)N1`, the Potency entry in assay [1], in [2], in [3], in assay [4], in assay [5] and in assay [6] was “inactive” in each case. Besides, the Potency entry in assay [7], in assay [8], in assay [9], in assay [10], in assay [11] and in assay [12] was “inactive” throughout. Besides, the Potency entry in [13], in assay [14], in assay [15], in assay [16], in [17] and in assay [18] was “inactive” throughout. The Potency result in [19] and in [20] was “inactive” each time.

Turning to `NCCNCCNCCNCCN`, the Potency entry in [1], in assay [2], in assay [3], in assay [4], in assay [5] and in [6] was “inactive” throughout. Also, the Potency result in assay [7], in assay [8], in [9], in assay [10], in [11] and in [12] was “inactive” each time. The Potency result in assay [13], in assay [14], in [15], in [16], in assay [17] and in assay [18] was “inactive” in each case. Moreover, the Potency result in assay [19] and in [20] was “inactive” throughout.

`CCCCC(CC)COC(=O)c1ccccc1O` (centres undefined): the Potency entry in assay [1], in [2], in assay [3], in assay [4], in assay [5] and in assay [6] was “inactive” in each case. Moreover, the Potency result in [7], in assay [8], in [9], in assay [10], in assay [11] and in assay [12] was “inactive” throughout. Further, the Potency result in assay [13], in assay [14], in [15], in [16], in assay [17] and in assay [18] was “inactive” in each case. In addition, the Potency result in assay [19] and in assay [20] was “inactive” each time.

`CC(O)COc1ccccc1` (centres undefined): the Potency result in assay [1], in assay [2], in assay [3], in assay [4], in assay [5] and in assay [6] was “inactive” each time. For the same molecule, the Potency result in assay [7], in assay [8], in assay [9], in [10], in assay [11] and in [12] was “inactive” in each case. Also, the Potency result in assay [13], in assay [14], in assay [15], in [16], in [17] and in [18] was “inactive” each time. In addition, the Potency result in assay [19] and in assay [20] was “inactive” throughout.

For `CC1=C(/C=C/C(C)=C/C=C/C(C)=C/C(=O)O)C(C)(C)CCC1`, the Potency entry in assay [1], in assay [2], in assay [3], in assay [5], in [6] and in [7] was “inactive” throughout. Moreover, the Potency entry in assay [8], in assay [9], in [10], in [11], in [12] and in assay [13] was “inactive” each time. Also, the Potency result in assay [14], in assay [15], in assay [16], in assay [17], in assay [18] and in assay [19] was “inactive” in each case. In addition, in assay [20], the Potency entry was “inactive”.

On to `O=S(=O)(O)c1cc(I)c(O)c2ncccc12`, for which the Potency result in [1], in [2], in assay [3], in assay [4], in [5] and in assay [6] was “inactive” each time. Besides, the Potency result in [7], in assay [8], in assay [9], in assay [10], in assay [11] and in [12] was “inactive” each time. The Potency entry in assay [13], in assay [14], in assay [15], in assay [16], in assay [17] and in [18] was “inactive” throughout. The Potency entry in assay [20] is “inactive”.

On to `CCCCCCCCCCCCCCCCCCOCC(O)CO` (centres undefined), for which the Potency entry in assay [1], in assay [2], in assay [3], in assay [4], in assay [5] and in assay [6] was “inactive” throughout. Besides, the Potency result in assay [7], in assay [8], in [10], in assay [11], in assay [12] and in assay [13] was “inactive” throughout. In addition, the Potency result in [14], in assay [15], in assay [16], in assay [17], in assay [18] and in assay [19] was “inactive” each time. For the same molecule, the Potency result in [20] was “inactive”.

Turning to `CCCCN(CCCC)CC(O)c1cc(Cl)cc2c1-c1ccc(Cl)cc1/C2=C/c1ccc(Cl)cc1` (centres undefined), the Potency is 37.9 nM (active) in assay [1]; 31.6 nM (active) in assay [2]; 37.9 nM (active) in assay [3]; 33.8 nM (active) in assay [4]; 107 nM (active) in assay [5]; 53.6 nM (active) in assay [6]. In addition, the Potency was 42.6 nM (active) in assay [7]; 47.8 nM (active) in assay [8]; 23.9 nM (active) in assay [9]; 12.6 nM (active) in assay [10]; 13.5 nM (active) in assay [12]; 6.7 nM (active) in [13]. Also, the Potency in assay [14] is 8.9 nM (active); in assay [15], 5.6 nM (active); in assay [16], 316 nM (active); in assay [18], 14.1 nM (active); in assay [19], 1.4 nM (active).
